Results on 4 compounds are retold here after PubChem BioAssay (EPA / NIEHS).

Inconclusive results are not listed. Active and inactive are the calls of the source. Rule for the calls, unless noted: active = hit-call score of the fitted dose curve at least 0.9, where 1 is the maximum; inactive = score below 0.9.

The AC50 is the midpoint of the concentration-response curve, whichever way the signal moves.

Read-out in assay [1]: Nuclear factor erythroid 2-related factor 2 (Homo sapiens) (UniProt Q16236)
Nature of the assay: LTEA_HepaRG_NFE2L2: Life Technologies and Expression Analysis (LTEA) Assay for Nuclear factor erythroid 2-related factor 2 (NFE2L2) Transcription Factor using HepaRG (AID 2283527).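 For outcome: TaqMan qRT-PCR transcript level normalised to ACTB GAPDH and POLR2A housekeeping genes.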 Particulars: mRNA level, 48 h; actives raise or lower the signal. In short, it runs like this: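 Differentiated human HepaRG cells in serum-free induction medium were exposed for 48 h to eight concentrations (top 100 uM, half-log dilutions, 0.5% DMSO), in duplicate. NFE2L2 mRNA was quantified by TaqMan qRT-PCR, normalized to ACTB, GAPDH and POLR2A, with bidirectional fitting versus DMSO.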

Read-out in assay [2]: Signal transducer and activator of transcription 3 (Homo sapiens) (UniProt P40763)
Kind of assay: LTEA_HepaRG_STAT3: Life Technologies and Expression Analysis (LTEA) Assay for Signal transducer and activator of transcription (STAT3) using HepaRG (AID 2283529). The conditions noted are these: mRNA level, 48 h; actives raise or lower the signal. In short, it runs like this: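 Differentiated human HepaRG cells in serum-free induction medium were exposed in duplicate for 48 h to eight half-log concentrations up to 100 uM in 0.5% DMSO. STAT3 mRNA was quantified by TaqMan qRT-PCR, normalized to ACTB, GAPDH and POLR2A, and fitted bidirectionally against DMSO.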

Read-out in assay [3]: solute carrier (SLCO1B1), SLCO1B1 (gene 10599)
Kind of assay: LTEA_HepaRG_SLCO1B1: Life Technologies and Expression Analysis (LTEA) Assay for solute carrier (SLCO1B1) using HepaRG (AID 2283530). Particulars: mRNA level, 48 h; actives raise or lower the signal. Put shortly:
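Gain or loss of SLCO1B1 mRNA is fitted against the 0.5% DMSO vehicle in human HepaRG liver cells treated 48 h at up to 100 uM in half-log steps. Expression comes from qRT-PCR normalized to endogenous controls.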

Read-out in assay [4]: sulfotransferase 2A1 (SULT2A1), SULT2A1 (gene 6822)
Kind of assay: LTEA_HepaRG_SULT2A1: Life Technologies and Expression Analysis (LTEA) Assay for sulfotransferase 2A1 (SULT2A1) using HepaRG (AID 2283531). Particulars: mRNA level, 48 h; actives raise or lower the signal. In short, it runs like this:
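Cells were plated and cultured 48 h, switched to serum-free induction medium, then dosed in duplicate for 48 h (8 concentrations, max 100 uM). RNA was isolated and SULT2A1 expression measured by qRT-PCR; gain or loss of signal fitted relative to DMSO.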

Read-out in assay [5]: Transforming Growth Factor (TGFA), TGFA (gene 7039)
Nature of the assay: LTEA_HepaRG_TGFA: Life Technologies and Expression Analysis (LTEA) Assay for Transforming Growth Factor (TGFA) using HepaRG (AID 2283532). The conditions noted are these: mRNA level, 48 h; actives raise or lower the signal. Put shortly:
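Differentiated human HepaRG cells, plated 48 h then switched to serum-free induction medium, were exposed in duplicate for 48 h to 8-point half-log series from 100 uM in 0.5% DMSO. TGFA mRNA measured by qRT-PCR, normalized to ACTB/GAPDH/POLR2A, bidirectional fit versus DMSO.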

Read-out in assay [6]: Transforming Growth Factor (TGFB1), TGFB1 (gene 7040)
Nature of the assay: LTEA_HepaRG_TGFB1: Life Technologies and Expression Analysis (LTEA) Assay for Transforming Growth Factor (TGFB1) Transporter using HepaRG (AID 2283533). Particulars: mRNA level, 48 h; actives raise or lower the signal. Put shortly: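 Expression change of TGFB1 in human HepaRG cells is measured after a 48 h chemical exposure, up to 100 uM in 0.5% DMSO vehicle. Curves are fitted in both directions relative to the DMSO baseline.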

Read-out in the next assay: TIMP1, TIMP1 (gene 7076)
Kind of assay: LTEA_HepaRG_TIMP1: Life Technologies and Expression Analysis (LTEA) Assay for TIMP1 using HepaRG (AID 2283534). Particulars: mRNA level, 48 h; actives raise or lower the signal. In short, it runs like this:
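We dosed human liver HepaRG cultures for 48 hours with up to 100 uM test chemical and measured TIMP1 expression by qRT-PCR. Activity in either direction is fitted relative to the 0.5% DMSO vehicle.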

Read-out in assay [7]: Tumor necrosis factor receptor 1 (TNFRSF1A), TNFRSF1A (gene 7132)
Kind of assay: LTEA_HepaRG_TNFRSF1A: Life Technologies and Expression Analysis (LTEA) Assay for Tumor necrosis factor receptor 1 (TNFRSF1A) using HepaRG (AID 2283535). The conditions noted are these: mRNA level, 48 h; actives raise or lower the signal. Put shortly: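 Expression of TNFRSF1A in human HepaRG liver cells was measured by qRT-PCR 48 h after chemical dosing (maximum 100 uM). Bidirectional curve fitting used 0.5% DMSO as baseline.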

Read-out in assay [8]: Thyroid Hormone Responsive (THRSP), THRSP (gene 7069)
Kind of assay: LTEA_HepaRG_THRSP: Life Technologies and Expression Analysis (LTEA) Assay for Thyroid Hormone Responsive (THRSP) using HepaRG (AID 2283536). The conditions noted are these: mRNA level, 48 h; actives raise or lower the signal. In short, it runs like this: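 Differentiated human HepaRG cells were exposed in duplicate for 48 h in serum-free induction medium to eight concentrations (top 100 uM, half-log steps, 0.5% DMSO). Expression was quantified by TaqMan qRT-PCR, normalized to ACTB, GAPDH and POLR2A, with bidirectional fitting against DMSO.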

Read-out in assay [9]: Cellular tumor antigen p53 (Homo sapiens) (UniProt P04637)
Kind of assay: LTEA_HepaRG_TP53: Life Technologies and Expression Analysis (LTEA) Assay for Tumor Protein P53 (TP53) using HepaRG (AID 2283537). Particulars: mRNA level, 48 h; actives raise or lower the signal. Put shortly:
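Differentiated HepaRG cells in serum-free induction medium exposed 48 h in duplicate to 8 half-log concentrations, top 100 uM, 0.5% DMSO. TP53 mRNA by TaqMan qRT-PCR (Fluidigm), normalized to ACTB, GAPDH, POLR2A; fitted bidirectionally versus DMSO.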

Read-out in assay [10]: UDP glucuronosyltransferase (UGT1A1), UGT1A1 (gene 54658)
Kind of assay: LTEA_HepaRG_UGT1A1: Life Technologies and Expression Analysis (LTEA) Assay for UDP glucuronosyltransferase (UGT1A1) using HepaRG (AID 2283538). Particulars: mRNA level, 48 h; actives raise or lower the signal. In short, it runs like this:
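HepaRG cells, 0.5% DMSO vehicle, 48 h exposure in serum-free induction medium to 8-point half-log series topping at 100 uM, in duplicate. UGT1A1 mRNA by Fluidigm qRT-PCR, normalized to ACTB/GAPDH/POLR2A; bidirectional fit versus DMSO.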

Read-out in assay [11]: UDP glucuronosyltransferase (UGT1A6), UGT1A6 (gene 54578)
Nature of the assay: LTEA_HepaRG_UGT1A6: Life Technologies and Expression Analysis (LTEA) Assay for UDP glucuronosyltransferase (UGT1A6) using HepaRG (AID 2283539). The conditions noted are these: mRNA level, 48 h; actives raise or lower the signal. In short, it runs like this: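 Endpoint is UGT1A6 transcript induction or loss in a human liver cell line, quantified by TaqMan qRT-PCR 48 h after dosing. Concentrations ran from 100 uM downward in half-log steps in 0.5% DMSO; activity was fitted in both directions versus vehicle.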

Read-out in assay [12]: X-box binding protein 1 (XBP1), XBP1 (gene 7494)
Nature of the assay: LTEA_HepaRG_XBP1: Life Technologies and Expression Analysis (LTEA) Assay for X-box binding protein 1 (XBP1) using HepaRG (AID 2283540). The conditions noted are these: mRNA level, 48 h; actives raise or lower the signal. Put shortly: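 Human HepaRG monolayers receive test chemical for 48 h across an eight-point half-log series starting at 100 uM. XBP1 mRNA gain or loss is scored against DMSO by qRT-PCR.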

A short description of assay [13]: LTEA_HepaRG_LDH_cytotoxicity: Cytotoxicity Assessment in the Life Technologies and Expression Analysis (LTEA) Assay (AID 2283563; active = hit-call score of the fitted dose curve at least 0.9, where 1 is the maximum;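 for AC50: LDH activity released into spent culture medium as a marker of cell death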). Put shortly:
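Human HepaRG hepatic cells are treated with test chemicals for 48 h at up to 100 uM in 0.5% DMSO. Cytotoxicity is scored from medium LDH against the vehicle control.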

Assay [14] addresses Cellular tumor antigen p53 (Homo sapiens) (UniProt P04637). Kind of assay: TOX21_p53_BLA_p2_ratio: Tox21 HCT-116 p53 Agonism Beta-lactamase Assay, Ratio, Phase 2 (AID 2283592; active = hit-call score of the fitted dose curve at least 0.9, where 1 is the maximum). Put shortly:
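An inducible beta-lactamase reporter in HCT116 cells signals p53 pathway activation. After 16 h chemical exposure at 37C, cells load CCF4-AM substrate for 2 h at room temperature; activity is the cleaved/uncleaved emission ratio relative to DMSO.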

Assay [15] can be described thus: TOX21_p53_BLA_p3_viability: Viability Assessment in the Tox21 HCT-116 p53 Agonism Beta-lactamase Assay, Phase 3 (AID 2283593; active = hit-call score of the fitted dose curve at least 0.9, where 1 is the maximum;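 note: cells exposed to compound for 16 h before reading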). Put shortly:
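HCT-116 cells (4000/well) rested 5 h at 37C, then got DMSO compounds by pin tool (217-fold dilution) for 16 h at 37C, 5% CO2. After the bla read, CellTiter-Glo was added and luminescence read at 30 min, room temperature.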

In assay [16] the target is Cellular tumor antigen p53 (Homo sapiens) (UniProt P04637). Nature of the assay: TOX21_p53_BLA_p3_ratio: Tox21 HCT-116 p53 Agonism Beta-lactamase Assay, Ratio, Phase 3 (AID 2283596; active = hit-call score of the fitted dose curve at least 0.9, where 1 is the maximum). In short, it runs like this:
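HCT116 p53-bla cells (4000/well) given compound in DMSO (217-fold dilution) after 5 h, incubated 16 h at 37C. CCF4-AM substrate 2 h at room temperature; 460/530 nm emission ratio, gain fitted against DMSO.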

A short description of assay [17]: ATG_XTT_Cytotoxicity: Cytotoxicity Assessment in the Attagene TRANS-FACTORIAL HepG2 Assay (AID 2283584; active = hit-call score of the fitted dose curve at least 0.9, where 1 is the maximum). In short, it runs like this:
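Transfect HepG2 with GAL4-UAS reporter units, dose compound, incubate 24 h, then measure viable cell number by XTT. Fit concentration response against DMSO baseline.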

The nature of assay [18]: TOX21_p53_BLA_p2_viability: Viability Assessment in the Tox21 HCT-116 p53 Agonism Beta-lactamase Assay, Phase 2 (AID 2283591; active = hit-call score of the fitted dose curve at least 0.9, where 1 is the maximum;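 note: compound exposure lasted 16 h at 37 °C; actives lower the ATP signal meaning cytotoxicity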). In short, it runs like this:
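HCT-116 p53-bla cells (4000/well) rested 5 h at 37C, then received compounds in DMSO (217-fold dilution) for 16 h at 37C, 5% CO2. After the CCF4 read, CellTiter-Glo was added; ATP luminescence was read after 30 min at room temperature.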

Read-out in assay [19]: succinate dehydrogenase complex iron sulfur subunit B (SDHB), SDHB (gene 6390)
Kind of assay: LTEA_HepaRG_SDHB: Life Technologies and Expression Analysis (LTEA) Assay for succinate dehydrogenase complex iron sulfur subunit B (SDHB) using HepaRG (AID 2283528). The conditions noted are these: mRNA level, 48 h; actives raise or lower the signal. In short, it runs like this:
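HepaRG cells (~100,000/well, plated 48 h) exposed in duplicate for 48 h in serum-free induction medium to 8-point half-log series from 100 uM in 0.5% DMSO; mRNA by qRT-PCR normalised to ACTB, GAPDH, POLR2A; bidirectional fit versus DMSO.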

Nuclear factor erythroid 2-related factor 2 (Homo sapiens), sequence (Q16236 whole entry, looked up): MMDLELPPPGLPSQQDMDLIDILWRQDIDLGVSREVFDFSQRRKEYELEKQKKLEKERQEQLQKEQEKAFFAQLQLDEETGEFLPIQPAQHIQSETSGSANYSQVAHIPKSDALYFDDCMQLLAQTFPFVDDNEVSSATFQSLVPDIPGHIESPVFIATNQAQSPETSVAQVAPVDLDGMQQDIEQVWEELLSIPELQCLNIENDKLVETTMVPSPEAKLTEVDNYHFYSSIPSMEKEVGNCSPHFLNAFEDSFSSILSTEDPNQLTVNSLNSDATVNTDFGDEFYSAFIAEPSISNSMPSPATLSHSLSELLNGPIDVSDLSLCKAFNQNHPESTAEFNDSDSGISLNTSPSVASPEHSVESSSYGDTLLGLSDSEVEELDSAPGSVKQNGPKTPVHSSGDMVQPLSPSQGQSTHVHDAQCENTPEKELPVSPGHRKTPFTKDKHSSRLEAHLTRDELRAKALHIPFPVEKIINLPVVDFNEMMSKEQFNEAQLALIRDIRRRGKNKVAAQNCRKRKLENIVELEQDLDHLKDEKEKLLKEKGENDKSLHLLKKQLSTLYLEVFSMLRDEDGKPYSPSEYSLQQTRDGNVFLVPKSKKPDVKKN
Signal transducer and activator of transcription 3 (Homo sapiens), sequence (P40763 whole entry, looked up): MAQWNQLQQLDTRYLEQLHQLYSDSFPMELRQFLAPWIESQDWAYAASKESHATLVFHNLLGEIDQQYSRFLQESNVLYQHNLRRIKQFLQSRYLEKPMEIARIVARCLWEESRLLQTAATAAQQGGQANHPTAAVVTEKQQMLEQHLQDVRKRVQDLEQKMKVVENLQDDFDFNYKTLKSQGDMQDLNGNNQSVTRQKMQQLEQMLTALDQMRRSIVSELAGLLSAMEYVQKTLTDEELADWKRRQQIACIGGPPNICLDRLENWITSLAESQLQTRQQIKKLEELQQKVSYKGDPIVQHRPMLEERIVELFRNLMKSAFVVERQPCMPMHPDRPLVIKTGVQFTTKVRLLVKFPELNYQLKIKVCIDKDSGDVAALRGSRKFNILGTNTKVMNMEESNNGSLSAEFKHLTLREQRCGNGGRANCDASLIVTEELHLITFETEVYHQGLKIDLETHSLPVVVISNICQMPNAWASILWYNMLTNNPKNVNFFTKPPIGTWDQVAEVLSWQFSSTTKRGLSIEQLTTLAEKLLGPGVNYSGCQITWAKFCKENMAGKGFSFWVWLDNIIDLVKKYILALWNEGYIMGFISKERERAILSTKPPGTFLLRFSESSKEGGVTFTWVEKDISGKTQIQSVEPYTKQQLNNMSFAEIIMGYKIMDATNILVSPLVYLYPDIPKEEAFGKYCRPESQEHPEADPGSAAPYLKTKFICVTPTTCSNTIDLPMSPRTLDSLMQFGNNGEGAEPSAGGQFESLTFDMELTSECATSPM
Cellular tumor antigen p53 (Homo sapiens), sequence (P04637 whole entry, looked up): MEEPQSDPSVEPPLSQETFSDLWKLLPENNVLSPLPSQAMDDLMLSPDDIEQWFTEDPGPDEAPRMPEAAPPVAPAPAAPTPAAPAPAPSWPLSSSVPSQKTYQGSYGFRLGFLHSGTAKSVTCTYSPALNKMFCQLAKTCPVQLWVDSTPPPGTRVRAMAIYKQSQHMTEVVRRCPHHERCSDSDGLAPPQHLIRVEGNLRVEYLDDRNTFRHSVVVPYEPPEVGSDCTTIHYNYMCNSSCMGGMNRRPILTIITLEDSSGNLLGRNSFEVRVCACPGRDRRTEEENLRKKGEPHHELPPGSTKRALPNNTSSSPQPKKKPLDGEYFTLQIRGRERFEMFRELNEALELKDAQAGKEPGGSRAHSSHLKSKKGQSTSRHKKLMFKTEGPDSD

Regarding `CCCCCCCCCC[N+](C)(C)[O-]`, the outcome in assay [1], in assay [2], in assay [3], in assay [4], in assay [5] and in assay [6] was inactive. Besides, the outcome is “inactive” in the assay with TIMP1, TIMP1 (gene 7076); “inactive” in assay [7]; “inactive” in assay [8]; “inactive” in assay [9]; “inactive” in assay [10]; “inactive” in assay [11]. The result in assay [12], in assay [13], in assay [14], in [15] and in [16] was inactive.

`CCCCC(CC)COP(=O)(OCC(CC)CCCC)OCC(CC)CCCC` (stereo unspecified): the call in [1], in [2], in assay [3], in assay [4], in [5] and in [6] was inactive. Further, the outcome with TIMP1, TIMP1 (gene 7076) was “inactive”; in [7], “inactive”; in [8], “inactive”; in assay [9], “inactive”; in [11], “inactive”; in assay [12] it was “inactive”. Besides, the call in assay [13], in assay [17], in [18], in assay [15] and in assay [16] was inactive. Also, the AC50 in [10] was 13.3 µM (active).

In the case of `Cc1ccc(-c2cc(C(F)(F)F)nn2-c2ccc(S(N)(=O)=O)cc2)cc1`, the AC50 in assay [1] is 62.7 µM (active); in assay [2], 89.2 µM (active); in [5] it was 73.1 µM (active); in assay [6], 84.2 µM (active); with TIMP1, TIMP1 (gene 7076), 88 µM (active); in [7], 93.5 µM (active). Besides, the AC50 in [10] is 86.3 µM (active); in [11], 71.6 µM (active); in assay [12], 50 µM (active); in assay [13], 74.4 µM (active). The call in [19] and in [3] was inactive.

As to `N[C@@H](Cc1c[nH]c2ccccc12)C(=O)O`, the call in assay [1], in [2], in assay [3], in assay [4], in assay [5] and in assay [6] was inactive. The outcome in the assay with TIMP1, TIMP1 (gene 7076) was “inactive”; in assay [7] it was “inactive”; in [8] it was “inactive”; in assay [10], “inactive”; in assay [11], “inactive”; in [12], “inactive”. For the same compound, the result in assay [13] and in [17] was inactive.
